Reference: PubChem BioAssay AID1631 (National Center for Advancing Translational Sciences (NCATS), 2009)
Out of some 260,000 compounds screened, about 890 (0.34%) were called active. Another 1% or so got no clear call; they are omitted. Only a selection was taken, and actives are over-represented in it overall. Unmarked numbers belong to inactive results. The call rests on the fitted dose curve; in most records, active means well fitted activation curve with a large enough effect; inconclusive means small, poorly fitted or top-dose-only effect; inactive means no such curve, though single readings can be large or run the other way.

Target: Pyruvate kinase PKM (Homo sapiens) (UniProt P14618)
Assay: qHTS Assay for Activators of Human Muscle isoform 2 Pyruvate Kinase; further: nearly all actives have a fitted effect of over 55% in size
Conditions: purified PKM2, Kinase-Glo ATP luminescence; Potency: activation; series mostly up to 57.5 µM; activation: at the top concentration
Description: NIH Chemical Genomics Center [NCGC] Matthew G. Vander Heiden, M.D., Ph.D. [Harvard Medical School, 77 Avenue Louis Pasteur, Boston, MA 02115] MLPCN Grant: 1 R03 MH085679-01 NCGC Assay Overview: Human pyruvate kinase muscle 2 (hPK-M2) enzyme was supplied as a highly purified (>95% pure) preparation from Harvard Medical School and assayed for its ability to generate ATP from ADP using phosphoenolpyruvate (PEP) as a substrate. ATP generation was detected in a coupled reaction by luciferase-mediated luminescence, an ATP-dependent process. […] The enzyme was assayed at an intermediate level of activity to screen for both inhibitors and activators.
NCGC Assay Protocol Summary: Three uL of substrate mix (at r.t.) in assay buffer (50 mM Imidazole pH7.2, 50 mM KCl, 7 mM MgCl2, 0.01% Tween 20, 0.05% BSA) was dispensed into white solid bottom 1,536 well microtiter plates so that the final concentrations of substrates in the assay were 0.1 mM ADP and 0.5 mM PEP. 23 nL of compound were delivered by a pin tool and 1 uL of enzyme mix in assay buffer (4 degree Celsius) was added. Plates were incubated at room temperature for 1 hour. Two uL of detection mix (Kinase-Glo, Promega; at 4 degree Celsius protected from light) was added and luminescence read by a ViewLux (Perkin Elmer) at 5 second exposure/plate. Data were normalized to the uninhibited and AC100 inhibition (no enzyme). To monitor activation, the first column contained a titration of the activator, NCGC00031955-01 (16-point 1:2 dilutions in duplicate starting at 57 uM) and the first 16 rows of column 4 contained 57 uM of NCGC00031955-01.
On the % scale 0 is the no-effect control and ±100 the full control effect; potency means the concentration at half of the fitted maximal effect.

Sequence of Pyruvate kinase PKM (Homo sapiens) (P14618 whole entry, looked up, canonical isoform): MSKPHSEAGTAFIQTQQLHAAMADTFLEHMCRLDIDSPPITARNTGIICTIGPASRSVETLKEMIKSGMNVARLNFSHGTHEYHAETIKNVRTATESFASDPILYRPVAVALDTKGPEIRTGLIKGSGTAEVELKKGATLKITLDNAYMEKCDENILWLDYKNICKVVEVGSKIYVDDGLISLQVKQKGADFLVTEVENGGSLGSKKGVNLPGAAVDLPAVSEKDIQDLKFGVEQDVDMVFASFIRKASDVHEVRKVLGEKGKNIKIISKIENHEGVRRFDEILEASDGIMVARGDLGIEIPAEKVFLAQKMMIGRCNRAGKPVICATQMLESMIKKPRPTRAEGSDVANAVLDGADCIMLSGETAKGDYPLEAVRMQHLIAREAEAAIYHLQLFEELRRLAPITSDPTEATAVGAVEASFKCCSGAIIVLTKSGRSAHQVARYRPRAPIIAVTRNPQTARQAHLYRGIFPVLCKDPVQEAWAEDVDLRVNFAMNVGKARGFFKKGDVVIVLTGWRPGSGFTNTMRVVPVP

SMILES	Potency	activation
O=c1c2ccccc2nc(/C=C/c2ccco2)n1-c1ccccc1O	3.98 µM (active)	–
Cc1nc2ccccc2c(=O)n1-c1ccc(Cl)cc1Cl	–	-0.0497% [at 11.5 µM, 0% is enzyme alone, no compound]
CN(C)C(=O)Oc1ccc(NC(=O)N2CCOCC2)cc1	–	1.13%
CCCCn1c(=O)c(C(=O)Nc2ccccc2Cl)c(O)c2ccccc21	–	0.939%
O=c1c2ccccc2nc(-c2ccco2)n1-c1ccc(Br)cn1	–	6.38%
